Measurements published in PubChem BioAssay (Tox21).
Records with an inconclusive call do not appear. The source made the active and inactive calls. Unless noted, the call rests on the fitted dose curve; in most records, active means well fitted curve in the direction sought with a large enough effect in the repeat runs; inconclusive means weak or mixed curves; inactive means no such curve, though single readings can be large; an effect the other way counts as inactive or inconclusive.

How the values were obtained:
[1] = qHTS RealTime-Glo MT Cell Viability Assay in HepG2 cells - 32 hour (AID 1224877); further: nearly all actives have a fitted effect of over 55% in size
Summary of the method: (§1)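 qHTS, HepG2, 600 cells/well, RealTime-Glo (NanoLuc + prosubstrate) added with cells; 5 h preincubation; DMSO compound addition; 37 C; luminescence at 0/8/16/24/32/40 h.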

[2] = A CellTox Green Cytotoxicity Assay to monitor cytotoxicity in HepG2 cells - 24 hour (AID 1224878); further: nearly all actives have a fitted effect of over 45% in size
Summary of the method: (§2)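 Continuous culture of HepG2 cells with a membrane-impermeant DNA dye; rising fluorescence marks dead cells. Compound exposure lasted up to 40 h at 37 C, with reads every 8 h from 0 h.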

[3] = A CellTox Green Cytotoxicity Assay to monitor cytotoxicity in HepG2 cells - 40 hour (AID 1224879); further: nearly all actives have a fitted effect of over 40% in size
Summary of the method: as §2

[4] = qHTS RealTime-Glo MT Cell Viability Assay in HEK293 cells - 0 hour (AID 1224880); further: top concentration of the series differs between compounds; nearly all actives have a fitted effect of over 45% in size
Summary of the method: (§3)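 qHTS format; HEK293 cells with NanoLuc/prosubstrate reagent, 37 C/5% CO2 for 5 h pre-dosing; compounds 23 nL in DMSO; luminescence at each time point reflects viable cells.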

[5] = A CellTox Green Cytotoxicity Assay to monitor cytotoxicity in HEK293 cells - 32 hour (AID 1224881); further: nearly all actives have a fitted effect of over 40% in size
Summary of the method: (§4)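 Each value comes from one timepoint of a single continuous run in which HEK293 cells with CellTox Green were exposed to compound for up to 40 h at 37 C, dye fluorescence rising with cell death.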

[6] = A CellTox Green Cytotoxicity Assay to monitor cytotoxicity in HepG2 cells - 0 hour (AID 1224882); further: nearly all actives have a fitted effect of over 35% in size
Summary of the method: as §2

[7] = A CellTox Green Cytotoxicity Assay to monitor cytotoxicity in HepG2 cells - 32 hour (AID 1224883); further: nearly all actives have a fitted effect of over 50% in size
Summary of the method: as §2

[8] = A CellTox Green Cytotoxicity Assay to monitor cytotoxicity in HEK293 cells - 8 hour (AID 1224884); further: nearly all actives have a fitted effect of over 35% in size
Summary of the method: as §4

[9] = qHTS RealTime-Glo MT Cell Viability Assay in HepG2 cells - 16 hour (AID 1224885); further: nearly all actives have a fitted effect of over 50% in size
Summary of the method: as §1

[10] = qHTS RealTime-Glo MT Cell Viability Assay in HEK293 cells - 24 hour (AID 1224886); further: top concentration of the series differs between compounds; nearly all actives have a fitted effect of over 50% in size
Summary of the method: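 Assay medium contained NanoLuc luciferase plus cell-permeant prosubstrate, added with HEK293 cells at 600 cells/well. After 5 h at 37 C/5% CO2 compounds were added; plates stayed at 37 C for 40 h with serial luminescence reads.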

[11] = A CellTox Green Cytotoxicity Assay to monitor cytotoxicity in HEK293 cells - 16 hour (AID 1224888); further: nearly all actives have a fitted effect of over 35% in size
Summary of the method: as §4

[12] = qHTS RealTime-Glo MT Cell Viability Assay in HepG2 cells - 0 hour (AID 1224889); further: nearly all actives have a fitted effect of over 50% in size
Summary of the method: as §1

[13] = A CellTox Green Cytotoxicity Assay to monitor cytotoxicity in HepG2 cells - 8 hour (AID 1224890); further: nearly all actives have a fitted effect of over 45% in size
Summary of the method: as §2

[14] = qHTS assay to identify small molecule antagonists of the estrogen receptor alpha (ER-alpha) signaling pathway using the BG1 cell line in the presence of 0.1 nM 17-beta-estradiol - cell viability counter screen (AID 1259241); further: nearly all actives have a fitted effect of over 40% in size
Summary of the method: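 Following 5 days in phenol red-free medium with charcoal-stripped serum, VM7Luc4E2 cells received test compounds alongside 0.1 nM 17beta-estradiol (final) at 37C for 22 hr. Live cells were then quantified via protease-substrate fluorescence.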

[15] = qHTS assay to identify small molecule antagonists of the androgen receptor (AR) signaling pathway using the MDA cell line in the presence of 0.5 nM R1881 - cell viability counter screen (AID 1259242); further: nearly all actives have a fitted effect of over 45% in size
Summary of the method: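 Fluorescence from CellTiter-Fluor, which reports protease activity of live cells, was read 30 min after reagent addition to MDA-kb2 cells that had been incubated 16 hr with compound and 0.5 nM R1881.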

[16] = target: Androgen receptor (Homo sapiens) (UniProt P10275); test: qHTS assay to identify small molecule antagonists of the androgen receptor (AR) signaling pathway using the MDA cell line in the presence of 0.5 nM R1881 (AID 1259243); further: nearly all actives have a fitted effect of over 50% in size
Summary of the method: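 Inhibition of R1881 (0.5 nM final) induced reporter signal was measured in human MDA-kb2 cells; note the MMTV promoter also responds to GR. Exposure lasted 16 hr at 37C.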

[17] = qHTS assay to identify small molecule HDAC inhibitors (AID 1259364)
Summary of the method: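 Endogenous HDAC class I/II activity was measured in wild-type HCT-116 cells by HDAC-Glo luminescence after 2 h compound treatment.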

[18] = qHTS RealTime-Glo MT Cell Viability Assay in HEK293 cells - 8 hour (AID 1224887)
Summary of the method: as §3

[19] = qHTS assay to identify small molecule phospholipidosis (PLD) inducers (AID 1259344; active means well fitted curve in the direction sought with a large enough effect; an effect the other way counts as inactive or inconclusive)
Summary of the method: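 Fluorescent phospholipid staining (LipidTOX Red) measured by automated microscopy in fixed HepG2 cells after 24 h treatment; nuclei counterstained with Hoechst 33342; amiodarone as reference inducer.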

[20] = target: Estrogen receptor (Homo sapiens) (UniProt P03372); test: qHTS assay to identify small molecule antagonists of the estrogen receptor alpha (ER-alpha) signaling pathway using the BG1 cell line in the presence of 0.1 nM 17-beta-estradiol (AID 1259244); further: nearly all actives have a fitted effect of over 50% in size
Summary of the method: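 Quantitative high-throughput screen in VM7Luc4E2 cells: compound plus 0.1 nM E2 (final), 22 h, 37C, 5% CO2; ONE-Glo added, 30 min room temperature, luminescence measured.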
On the % scale 0 is the no-effect control and ±100 the full control effect.

Chain of Estrogen receptor (Homo sapiens) (P03372 whole entry, looked up): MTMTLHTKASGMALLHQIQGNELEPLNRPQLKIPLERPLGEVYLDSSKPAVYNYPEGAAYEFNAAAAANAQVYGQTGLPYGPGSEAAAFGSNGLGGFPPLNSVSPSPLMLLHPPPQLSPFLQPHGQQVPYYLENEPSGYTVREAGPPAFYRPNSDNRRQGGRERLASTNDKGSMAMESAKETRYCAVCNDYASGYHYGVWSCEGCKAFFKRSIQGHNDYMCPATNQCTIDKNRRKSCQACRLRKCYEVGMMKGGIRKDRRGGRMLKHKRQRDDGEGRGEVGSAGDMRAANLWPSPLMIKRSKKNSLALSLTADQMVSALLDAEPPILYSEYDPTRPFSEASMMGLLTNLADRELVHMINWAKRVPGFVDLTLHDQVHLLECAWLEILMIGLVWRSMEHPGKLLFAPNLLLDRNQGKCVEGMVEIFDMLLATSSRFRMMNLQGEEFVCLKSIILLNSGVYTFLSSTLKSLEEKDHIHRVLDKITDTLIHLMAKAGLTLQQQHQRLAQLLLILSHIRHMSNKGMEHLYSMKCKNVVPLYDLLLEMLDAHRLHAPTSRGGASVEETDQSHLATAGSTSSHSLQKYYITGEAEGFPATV
Chain of Androgen receptor (Homo sapiens) (P10275 whole entry, looked up): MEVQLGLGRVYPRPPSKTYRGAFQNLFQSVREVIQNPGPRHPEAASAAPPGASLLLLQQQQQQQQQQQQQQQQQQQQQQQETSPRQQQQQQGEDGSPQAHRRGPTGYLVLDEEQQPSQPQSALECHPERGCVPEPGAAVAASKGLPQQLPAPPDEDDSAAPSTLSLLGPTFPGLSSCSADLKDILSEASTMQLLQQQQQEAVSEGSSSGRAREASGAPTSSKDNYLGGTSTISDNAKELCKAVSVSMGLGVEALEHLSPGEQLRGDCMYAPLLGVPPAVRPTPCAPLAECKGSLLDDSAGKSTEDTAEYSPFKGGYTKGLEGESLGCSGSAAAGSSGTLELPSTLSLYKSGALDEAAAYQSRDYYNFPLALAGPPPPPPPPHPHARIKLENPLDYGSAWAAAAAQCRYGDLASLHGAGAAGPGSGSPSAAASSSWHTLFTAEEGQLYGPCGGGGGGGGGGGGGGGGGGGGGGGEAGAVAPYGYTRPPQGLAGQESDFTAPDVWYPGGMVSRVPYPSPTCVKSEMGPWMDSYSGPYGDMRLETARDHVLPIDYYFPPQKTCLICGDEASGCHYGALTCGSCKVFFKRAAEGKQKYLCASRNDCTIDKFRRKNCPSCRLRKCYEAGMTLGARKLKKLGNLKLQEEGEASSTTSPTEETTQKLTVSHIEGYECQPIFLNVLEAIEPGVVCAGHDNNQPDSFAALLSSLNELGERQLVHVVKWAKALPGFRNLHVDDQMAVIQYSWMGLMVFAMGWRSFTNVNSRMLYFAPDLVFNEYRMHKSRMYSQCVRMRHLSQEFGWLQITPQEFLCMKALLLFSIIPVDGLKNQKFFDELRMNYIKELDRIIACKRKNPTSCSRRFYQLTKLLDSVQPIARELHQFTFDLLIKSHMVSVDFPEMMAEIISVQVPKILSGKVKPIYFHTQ

CC12CCCC=C1C(=O)OC2=O (configuration not stated)
inactive: outcome [1] | Potency [2] | Potency [3] | Potency [4] | Potency [5] | Potency [6] | Potency [7] | Potency [8] | outcome [9] | outcome [10] | Potency [11] | Potency [12] | Potency [13] | outcome [14] | outcome [15] | Potency [16] | Potency [17]

COc1cc(NS(=O)(=O)c2ccc(N)cc2)ncn1
inactive: outcome [1] | Potency [2] | Potency [3] | Potency [4] | Potency [5] | Potency [6] | Potency [7] | Potency [8] | outcome [9] | outcome [10] | outcome [18] | Potency [11] | Potency [12] | Potency [13] | outcome [14] | Potency [19] | Potency [17]

Cc1ccccc1C#N
inactive: outcome [1] | Potency [2] | Potency [3] | Potency [4] | Potency [5] | Potency [6] | Potency [7] | Potency [8] | outcome [9] | outcome [10] | outcome [18] | Potency [11] | Potency [12] | Potency [13] | outcome [14] | outcome [20] | Potency [17]

C=CCOC(=O)CCCCCCCC
inactive: outcome [1] | Potency [2] | Potency [3] | Potency [4] | Potency [5] | Potency [6] | Potency [7] | Potency [8] | outcome [9] | outcome [10] | outcome [18] | Potency [11] | Potency [12] | Potency [13] | outcome [14] | outcome [20] | Potency [17]

COC(=O)c1cc(Cl)c(NC(C)=O)cc1OC
inactive: outcome [1] | Potency [2] | Potency [3] | Potency [4] | Potency [5] | Potency [6] | Potency [7] | Potency [8] | outcome [9] | outcome [10] | outcome [18] | Potency [11] | Potency [12] | Potency [13] | outcome [15] | Potency [16] | Potency [17]

C[C@@H]1CC[C@@]2(OC1)O[C@H]1C[C@H]3[C@@H]4CC[C@H]5C[C@@H](O)CC[C@]5(C)[C@H]4CC(=O)[C@]3(C)[C@H]1[C@@H]2C
inactive: activity change, negative = cytotoxic [1] 1.67% [at 6.97 µM] | cytotoxicity [2] -7.96% [at 6.97 µM] | cytotoxicity increase [3] -2.78% [at 6.97 µM] | activity change, negative = cytotoxicity [4] 0.253% [at 6.97 µM] | cytotoxicity increase [5] -0.706% [at 6.97 µM] | cytotoxicity [6] 2.51% [at 6.97 µM] | cytotoxicity increase [7] -3.63% [at 6.97 µM] | cytotoxicity increase [8] -0.568% [at 6.97 µM] | activity change, negative = cytotoxic [9] 0.914% [at 6.97 µM] | activity change, negative = cytotoxicity [10] -0.905% [at 6.97 µM] | activity change, negative = cytotoxicity [18] 2.92% [at 6.97 µM] | activity change [11] -0.0716% [at 6.97 µM, active compounds read high] | activity change, negative = cytotoxicity [12] 5.89% [at 6.97 µM] | cytotoxicity increase [13] -0.434% [at 6.97 µM] | activity change, negative = cytotoxicity [14] -0.428% [at 8.39 µM] | activity change, negative = inhibition [20] 0.329% [at 8.39 µM] | Potency [19] | activity change, negative = inhibition [17] 8.02% [at 8.39 µM]

CCCCCCCCCCCCCCCC(=O)OC
inactive: activity change, negative = cytotoxic [1] 6.89% [at 15.8 µM] | cytotoxicity [2] -19.7% [at 15.8 µM] | cytotoxicity increase [3] -22.4% [at 15.8 µM] | activity change, negative = cytotoxicity [4] -3.44% [at 15.8 µM] | cytotoxicity increase [5] -5.35% [at 15.8 µM] | cytotoxicity [6] -12.7% [at 15.8 µM] | cytotoxicity increase [7] -21.5% [at 15.8 µM] | cytotoxicity increase [8] -3.06% [at 15.8 µM] | activity change, negative = cytotoxic [9] -7.62% [at 15.8 µM] | activity change, negative = cytotoxicity [10] -2.1% [at 15.8 µM] | activity change, negative = cytotoxicity [18] 0.781% [at 15.8 µM] | activity change [11] 0.239% [at 15.8 µM, active compounds read high] | activity change, negative = cytotoxicity [12] -16.3% [at 15.8 µM] | cytotoxicity increase [13] -16.6% [at 15.8 µM] | activity change, negative = cytotoxicity [14] 6.9% [at 19 µM] | activity change, negative = inhibition [20] -4.11% [at 19 µM] | activity change, negative = inhibition [17] 2.36% [at 19 µM]

CCCCCCCCCCCBr
inactive: outcome [1] | Potency [2] | Potency [3] | Potency [4] | Potency [5] | Potency [6] | Potency [7] | Potency [8] | outcome [9] | outcome [10] | Potency [11] | Potency [12] | Potency [13] | outcome [14] | outcome [15] | outcome [20] | Potency [17]

COc1ccccc1N1CCN(CC(O)COc2cc(OC)c(OC)c(OC)c2)CC1 (configuration not stated)
inactive: outcome [1] | Potency [2] | Potency [3] | Potency [4] | Potency [5] | Potency [6] | Potency [7] | Potency [8] | outcome [9] | outcome [10] | outcome [18] | Potency [11] | Potency [12] | Potency [13] | outcome [14] | outcome [20] | Potency [17]

CC(C)(Sc1cc(C(C)(C)C)c(O)c(C(C)(C)C)c1)Sc1cc(C(C)(C)C)c(O)c(C(C)(C)C)c1
inactive: outcome [1] | Potency [2] | Potency [3] | Potency [4] | Potency [5] | Potency [6] | Potency [7] | Potency [8] | outcome [9] | outcome [10] | outcome [18] | Potency [11] | Potency [12] | Potency [13] | outcome [14] | outcome [15] | Potency [17]

CCCCC(CC)CCC(CC(C)C)OS(=O)(=O)O (configuration not stated)
inactive: outcome [1] | Potency [2] | Potency [3] | Potency [4] | Potency [5] | Potency [6] | Potency [7] | Potency [8] | outcome [9] | outcome [18] | Potency [11] | Potency [12] | Potency [13] | outcome [14] | outcome [15] | outcome [20] | Potency [19] | Potency [17]

c1coc(Cn2cccc2)c1
inactive: outcome [1] | Potency [2] | Potency [3] | Potency [4] | Potency [5] | Potency [6] | Potency [7] | Potency [8] | outcome [9] | outcome [18] | Potency [11] | Potency [12] | Potency [13] | outcome [14] | outcome [15] | outcome [20] | Potency [17]

CCCC[O][Al]([O]CCCC)[O]CCCC
inactive: outcome [1] | Potency [2] | Potency [3] | Potency [4] | Potency [5] | Potency [6] | Potency [7] | Potency [8] | outcome [9] | Potency [11] | Potency [12] | Potency [13] | outcome [14] | outcome [15] | Potency [17]

CC[N+](C)(CC)CC
inactive: outcome [1] | Potency [2] | Potency [3] | Potency [4] | Potency [5] | Potency [6] | Potency [7] | Potency [8] | outcome [9] | outcome [10] | Potency [11] | Potency [12] | Potency [13] | outcome [14] | outcome [15] | Potency [17]
